# Data published in PubChem BioAssay (NCATS).
# Inconclusive results are not listed. Entries that show only a call come without a potency. Activity calls are given as the source filed them. Unless noted, the call rests on the fitted dose curve; in most records, active means well fitted curve in the direction sought with a large enough effect; inconclusive means small, poorly fitted or top-dose-only effect, or another doubt; inactive means no such curve, though single readings can be large; an effect the other way counts as inactive or inconclusive.
# What was measured:
# [1] = molecular target: Cytochrome P450 3A4 (Homo sapiens) (UniProt P08684); assay: qHTS Assay for Inhibitors and Substrates of Cytochrome P450 3A4 (AID 884); further: nearly all actives have a fitted effect of over 50% in size; further: potency means the concentration at half of the fitted maximal effect
# Sequence of Cytochrome P450 3A4 (Homo sapiens) (P08684 whole entry, looked up): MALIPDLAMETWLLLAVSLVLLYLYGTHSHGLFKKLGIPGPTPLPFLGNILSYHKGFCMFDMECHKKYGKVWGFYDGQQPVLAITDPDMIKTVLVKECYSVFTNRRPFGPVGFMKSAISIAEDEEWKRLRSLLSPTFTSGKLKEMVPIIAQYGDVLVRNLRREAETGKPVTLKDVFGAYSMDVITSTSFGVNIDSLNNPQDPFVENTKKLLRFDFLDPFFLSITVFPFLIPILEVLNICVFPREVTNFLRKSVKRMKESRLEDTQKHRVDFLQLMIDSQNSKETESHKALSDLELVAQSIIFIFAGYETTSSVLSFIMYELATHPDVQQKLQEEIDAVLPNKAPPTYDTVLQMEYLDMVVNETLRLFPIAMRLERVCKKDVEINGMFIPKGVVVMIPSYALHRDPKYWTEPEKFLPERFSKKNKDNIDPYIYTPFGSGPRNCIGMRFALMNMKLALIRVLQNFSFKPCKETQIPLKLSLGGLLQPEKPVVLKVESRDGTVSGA
# Procedure, shortened: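 20 nM human CYP3A4 with 25 uM Luciferin-PPXE (at KM) in 200 mM KPO4, preincubated 10 min with compound; NADPH regeneration started a 60 min RT reaction. Luciferin detected by luminescence, normalized to 57 uM ketoconazole as full inhibition.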
# [2] = Confirmation and Secondary Assay for Modulators of Hemoglobin Beta Chain Splicing at IVS2 654 locus (AID 910);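 further: per-well total GFP intensity by laser scanning cytometry after 2-day treatment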
# Procedure, shortened: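 HeLa cells stably carrying EGFP interrupted by mutant beta-globin IVS2-654 intron (CMV-driven) were treated with compound for 2 days at 37C; corrected splicing was scored as total peak GFP intensity per well (488 nm excitation, 500-520 nm emission).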
# [3] = Confirmation and Secondary Assay for Modulators of Hemoglobin Beta Chain Splicing at IVS2 705 locus (AID 930);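 further: HeLa cells stably expressing the EGFP-705 splicing reporter; GFP fluorescence per well restored by corrected splicing of the IVS2-705 intron in EGFP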
# Procedure, shortened: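 HeLa EGFP-705 reporter; 500 cells/well, o/n 37C 5% CO2; cpd 2 d; 488 ex/500-520 em laser scan; total peak GFP intensity/well. Ref: 500 nM […] antisense PNA.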
# [4] = qHTS Assay for Lipid Storage Modulators (AID 1519; calls by dose curve); conditions: Drosophila S3 cells, BODIPY lipid droplet/cell ratio, laser cytometry, cells loaded with oleic acid; for activity change, negative = inhibition: at 57.5 µM (top of the series)
# Procedure, shortened: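 Cells seeded at 5,000 per well were treated with compounds over a concentration series and loaded with oleic acid (400 uM, as added). Lipid droplet fluorescence (488 nm excitation, 500-530 nm channel) was read by laser-scanning cytometry and normalized to 20 uM Triacsin C.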
# [5] = molecular target: Ubiquitin carboxyl-terminal hydrolase 1 (Homo sapiens) (UniProt O94782); assay: Inhibitors of USP1/UAF1: Pilot qHTS (AID 504865);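 further: rhodamine fluorescence freed from ubiquitin-rhodamine substrate followed over time; top concentration of the series differs between compounds; nearly all actives have a fitted effect of over 35% in size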
# Sequence of Ubiquitin carboxyl-terminal hydrolase 1 (Homo sapiens) (O94782 whole entry, looked up): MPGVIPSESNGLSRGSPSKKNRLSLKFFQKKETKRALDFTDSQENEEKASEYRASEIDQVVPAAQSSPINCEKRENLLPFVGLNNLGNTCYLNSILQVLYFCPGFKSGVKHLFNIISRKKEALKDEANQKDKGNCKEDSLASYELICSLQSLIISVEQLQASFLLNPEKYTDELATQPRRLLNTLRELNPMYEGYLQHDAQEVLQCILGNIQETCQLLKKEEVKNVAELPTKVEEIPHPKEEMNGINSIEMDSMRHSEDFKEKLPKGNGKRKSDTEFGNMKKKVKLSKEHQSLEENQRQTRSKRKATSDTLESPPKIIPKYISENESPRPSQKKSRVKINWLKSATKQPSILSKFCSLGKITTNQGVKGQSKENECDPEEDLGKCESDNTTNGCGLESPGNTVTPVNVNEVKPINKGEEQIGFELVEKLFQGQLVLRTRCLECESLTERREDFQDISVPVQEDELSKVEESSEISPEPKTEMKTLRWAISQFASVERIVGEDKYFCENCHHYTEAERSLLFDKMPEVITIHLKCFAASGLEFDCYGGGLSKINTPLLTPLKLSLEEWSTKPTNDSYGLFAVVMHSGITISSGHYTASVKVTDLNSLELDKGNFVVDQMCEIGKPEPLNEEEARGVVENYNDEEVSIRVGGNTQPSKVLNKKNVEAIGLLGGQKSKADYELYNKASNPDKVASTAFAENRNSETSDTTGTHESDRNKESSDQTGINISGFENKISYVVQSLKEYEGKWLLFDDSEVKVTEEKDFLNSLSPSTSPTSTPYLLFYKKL
# Procedure, shortened: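 Enzyme-free wells gave the negative control, while test wells held 1nM USP1/UAF1 preincubated with compound for 15 min at room temperature. Ub-Rho at 150nM final started the reaction, and fluorescence at 480/540 nm was recorded kinetically.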
# [6] = measured here: cell count channel max response
# [7] = measured here: lipid channel max response
SMILES,Potency [1],Potency [2],Potency [3],"activity change, negative = inhibition [4]","max response [4, 6] [%]","max response [4, 7] [%]",Potency [5]
COc1cccc2c1CCC1=CC(=O)CC[C@@]12C,inactive,inactive,inactive,11.4% (inactive),2.03,15.6,inactive
O=C/C=C/c1ccc(O)cc1,inactive,inactive,inactive,4.82% (inactive),10.7,16.6,inactive
C[C@@]12CCC3c4ccc(OS(=O)(=O)O)cc4CCC3C1CCC2O (stereo not given in full),inactive,inactive,inactive,4.64% (inactive),6.41,9.99,inactive
CCC(C(=O)O)c1ccccc1 (stereo not given),inactive,inactive,inactive,0.321% (inactive),8.63,10.3,inactive
CC(=O)OC1CC(OC(C)=O)[C@]2(C)C(CC(=O)[C@]3(C)C2CC[C@@]2(C)C(c4ccoc4)OC(=O)C4O[C@@]423)C1(C)C (stereo not given in full),20 µM (active),inactive,inactive,4.36% (inactive),11.4,20.9,inactive
CCOC(=O)C(=O)C1(C(=O)OCC)Oc2cc(OC)cc(OC)c2C(=O)C1c1ccccc1 (stereo not given),inactive,inactive,inactive,5.57% (inactive),9.96,15,inactive
C[C@@H]1/C(=N/O)CC2C[C@@H]1C2(C)C,inactive,inactive,inactive,2.67% (inactive),9.02,13.7,inactive
CC1CC[C@@]2(OC1)OC1CC3C4CC[C@@H]5CC(O)CC[C@@]5(C)C4CC[C@]3(C)C1C2C (stereo not given in full),inactive,inactive,inactive,4.69% (inactive),11.7,17.1,inactive
O=C(/C=C/c1ccc(O)c(O)c1)O[C@H]1C[C@@](O)(C(=O)O)CC(O)C1O (stereo not given in full),inactive,inactive,inactive,12.5% (inactive),13.7,29.5,inactive
COC(=O)/C(C)=C/CC12OC(C)(C)C3CC(C=C4C(=O)c5cc6c(c(CCC(C)(C)Cl)c5OC431)OC1(C)CCC(=C(C)C)C6C1)C2=O (stereo not given),inactive,inactive,inactive,14.1% (inactive),7.63,20.5,inactive
CCOC(=O)CCCCCCCCCCCCC1C=CCC1 (stereo not given),inactive,inactive,inactive,1.66% (inactive),9.42,10.7,inactive
CCC(/C=C/C(C)C1CCC2C3CC=C4CC(O)CC[C@@]4(C)C3CC[C@@]12C)C(C)C (stereo not given in full),inactive,inactive,inactive,-0.637% (inactive),13.1,13.6,inactive
CCOc1ccc(C(=O)c2ccc(O)c(O)c2O)cc1,inactive,inactive,inactive,4.84% (inactive),-5.66,-2.36,inactive
CC1CCC2(OC1)OC1CC3C4CCC5CC(O)CCC5(C)C4=CCC3(C)C1C2C (stereo not given),inactive,inactive,inactive,-0.725% (inactive),2.89,3.25,inactive
CC1=C2C(O)C(=O)OC3CC4C(C)(C)C(=O)C=C[C@]4(C)C(CC1)[C@@]23C (stereo not given in full),inactive,inactive,inactive,3.51% (inactive),17.8,24.5,inactive
CC1(C)C2CC[C@@]1(C)C(=O)C2,inactive,inactive,inactive,3.53% (inactive),13.5,19.8,inactive
CC(=O)N1CCCC1C(=O)O (stereo not given),inactive,inactive,inactive,7.19% (inactive),1.45,9.22,inactive
OCC1OC(n2cnc3c(NCc4ccco4)ncnc32)C(O)C1O (stereo not given),inactive,inactive,inactive,-0.247% (inactive),-4.44,-3.92,inactive
O=c1[nH]c(=O)n(C2CC(O)C(CO)O2)cc1C(F)(F)F (stereo not given),inactive,inactive,inactive,3.87% (inactive),-2.79,3.03,inactive
CC(=O)Oc1ccc2c(c1)CCC1C2CC[C@]2(C)C(=O)CCC12 (stereo not given in full),inactive,inactive,inactive,-6.33% (inactive),-13.1,-17.8,inactive
C[C@@H]1OC(OC2CC[C@@]3(C)C(CC[C@@]4(C)C3CC=C3C5CC(C)(C)CC[C@]5(C(=O)OC5OCC(O)[C@@H](O)[C@@H]5OC5O[C@@H](C)[C@H](O[C@H]6OC(CO)C(O)C(O)C6O)C(O)C5O)C(O)C[C@@]34C)C2(C)C)C(O)C(O)[C@H]1OC1OCC(O)C(O)[C@H]1O (stereo not given in full),inactive,inactive,inactive,1.15% (inactive),-28.2,-26.8,inactive
CC(=O)OCC(=O)[C@]1(O)C(OC(C)=O)CC2C3CCC4=CC(=O)C=C[C@@]4(C)[C@]3(F)C(O)C[C@]21C (stereo not given in full),inactive,inactive,inactive,2.18% (inactive),7.55,12.5,inactive
COc1cc(-c2coc3cc(O[C@H]4OC(CO)C(O)C(O)C4O)c(OC)c(O)c3c2=O)cc(O)c1OC (stereo not given in full),inactive,inactive,inactive,7.43% (inactive),6.4,13.8,inactive
O=c1[nH]c(Cl)nc2c1ncn2C1OC(CO)C(O)C1O (stereo not given),inactive,inactive,inactive,5.69% (inactive),2.53,10.3,inactive
CCOC(=O)C(CCc1ccccc1)NC(C)C(=O)N1CCCC1C(=O)O (stereo not given),inactive,inactive,inactive,10.8% (inactive),9.89,24.1,inactive
